These results are taken from PubChem BioAssay (Tox21).

Records with an inconclusive call do not appear. Entries that show only a call come without a potency. Calls of active or inactive are those of the source. Calls come from the whole dose curve; as a rule, active = well fitted cell-killing curve with a large enough effect in the repeat runs; inconclusive = weak or mixed curves, or effect the other way; inactive = flat fitted curve, though single readings scatter.

A short description of this experiment: qHTS assay to identify small molecule antagonists of the constitutive androstane receptor (CAR) signaling pathway - cell viability counter screen (AID 1224837). Note: nearly all actives have a fitted effect of over 45% in size. To be noted: HepG2-CYP2B6-hCAR viability, CellTiter-Fluor, 23 h, co-treated with 50 nM CITCO; series mostly up to 92.4 µM. An excerpt: National Center for Advancing Translational Sciences [NCATS]
NIH Chemical Genomics Center [NCGC]
U.S. Environmental Protection Agency [EPA]
National Institutes of Environmental Health Sciences [NIEHS]
National Toxicology Program [NTP]
U.S. Food and Drug Administration [FDA]
The constitutive androstane receptor (CAR) is a nuclear receptor which regulates multiple drug metabolizing enzymes (DMEs) and transporters. Activating CAR will generally increase the transcription and subsequent translation of CYP2B6 and CYP3A4. These two DMEs represent about 50% of the drug metabolizing potential in the body. When CAR is deactivated, the metabolizing potential in the body will decrease, subsequently increasing the toxicity in the body or lowering the therapeutic potential of a pro-drug. Recently, there have also been studies performed indicating CARs role in energy metabolism and cancer therapy. Therefore, inhibiting CARs activity could have a potential effect on diabetes and cancer. Identifying environmental toxins and compounds which modulate CAR, through the use of the Tox21 10K compound collection, will be an important step in determining the toxicity and potential therapeutic effects these factors will have on the human body. To differentiate true CAR antagonists from cytotoxic substances, the assay is multiplexed with a cell viability assay.
Tox21 Assay Protocol Summary:
A double-stable (hCAR and CYP2B6-2.2kb) transfected cell line, derived from human hepatoma (HepG2) cells, was utilized for the duration of the quantitative high-throughput screens. The HepG2-CYP2B6-hCAR cells were dispensed at 2500 cells/4 uL/well in 1536-well white solid bottom plates using a Multidrop Combi. After the assay plates were incubated at 37 C/5% CO2 for 4 hrs, 23 nL of compounds at 15 concentrations (from 5-48 columns) or positive control (from 1 to 4 columns) were transferred to the assay plates using a Pintool station. One uL of CITCO (final concentration = 50 nM) was added, using a Flying Reagent Dispenser, inside each well. After a 23 hr incubation period at 37 C/5% CO2, 1 uL of CellTiter-Fluor reagent was added into each well of the assay plates using a Flying Reagent Dispenser. The fluorescence intensity in the plates was then measured using a ViewLux plate reader.
`CCCCC(CC)(CO)CO`: the Potency entry was “inactive”.
Consider `CC(Cc1cccc(C(F)(F)F)c1)NCCOC(=O)c1ccccc1` (stereo not given), for which the Potency result is “inactive”.
With `N#CCCNCCC#N`, the Potency result was “inactive”.
For the compound `O=C(O)COC(=O)Cc1ccccc1Nc1c(Cl)cccc1Cl`, the Potency entry was “inactive”.
As for `CCCC(=O)OCC`, the Potency result is “inactive”.
Under `COC(=O)CSc1cc(N=c2sc(=O)n3n2CCCC3)c(F)cc1Cl` stands “inactive”; under `Cn1sccc1=O`, “inactive”.
As to `O=C(Nc1ccccc1)OCC(CN1CCCCC1)OC(=O)Nc1ccccc1` (stereo not given), the Potency entry is “inactive”.
Regarding `CC(C)(C)c1ccc(S)cc1`, the Potency entry was “inactive”.
Turning to `O=C(c1ccc(O)cc1)c1ccc(O)cc1`, the Potency entry is “inactive”.
With `Oc1ccc2c(c1)OCO2`, the Potency result was “inactive”.
For `CCCCCCCCCCCCC(=O)O`, the Potency result was “inactive”.
The same measure for `ClC(Cl)(Cl)c1ccc(C(Cl)(Cl)Cl)cc1`: “inactive”.
As to `O=c1[nH]cnc2ccccc12`, the Potency result was “inactive”.
With `CCCCc1cc2ccccc2c(OCCN(C)C)n1`, the Potency result is “inactive”.
Under `O=C1Nc2cc(Cl)ccc2Oc2ccccc21` stands “inactive”; under `COc1ccccc1OC(=O)Oc1ccccc1OC`, “inactive”.
Regarding `CC(=O)OCCc1ccccc1`, the Potency result is “inactive”.
`CC(=O)N(CC(=O)N(C)C)c1ccccc1`: the Potency entry is “inactive”.
Regarding `O=c1c2ccccc2nnn1CCl`, the Potency entry was “inactive”.
Consider `Oc1ccc(Cc2ccccc2)cc1`, for which the Potency entry was “inactive”.
Turning to `CC(=O)SCc1ccco1`, the Potency result is “inactive”.
Regarding `C[Si](C)O[Si](C)(C)O[Si](C)(C)O[Si](C)C`, the Potency entry is “inactive”.
The same measure for `COCCO`: “inactive”.
Take `C1=Cc2ccccc2C1`: the Potency entry is “inactive”.
As to `CCOC(=O)C1=NN(c2ccccc2)C(=O)C1`, the Potency result was “inactive”.
As for `O=C1[C@H](CC[C@H](O)c2ccc(F)cc2)[C@@H](c2ccc(O)cc2)N1c1ccc(F)cc1`, the Potency result was “inactive”.
In the case of `Nc1nc(N)c2nc(CNc3ccc(C(=O)N[C@@H](CCC(=O)O)C(=O)O)cc3)cnc2n1`, the Potency entry is “inactive”.
`CC(=O)[C@@]1(O)CC[C@H]2[C@@H]3C[C@H](C)C4=CC(=O)CC[C@]4(C)[C@H]3CC[C@@]21C`: the Potency result was “inactive”.
On to `CC(=O)O[C@@H]1C(=O)O[C@@H]2[C@H]1OC(=O)[C@@H]2OC(C)=O`, for which the Potency entry was “inactive”.
Turning to `COCCOCCOCCOCCOC`, the Potency entry was “inactive”.
The same measure for `CCCCCC(CO)CCC` (stereo not given): “inactive”; for `CC(C)(C)c1cc(CO)cc(C(C)(C)C)c1O`: “inactive”; for `CCN(CC)CCOC(=O)C1(c2ccccc2)CCCC1`: “inactive”.
On to `Cn1c(NCCN(CCO)CCCc2ccc([N+](=O)[O-])cc2)cc(=O)n(C)c1=O`, for which the Potency result was “inactive”.
Under `O=C(O)Cc1cc(I)c(Oc2ccc(O)c(I)c2)c(I)c1` stands “inactive”; under `N=C(N=C(N)N)N1CCOCC1`, “inactive”; under `CCCCCCCCCO`, “inactive”.
For `CC1(C)CCC(C)(C)c2cc(NC(=O)c3ccc(C(=O)O)cc3)ccc21`, the Potency result was “inactive”.
As for `CCCCOC(=O)/C=C\C(=O)OCCCC`, the Potency entry was “inactive”.
